Screen size: about 5,500 compounds; about 2,000 (36%) were called active. Inconclusive results (about 18%) are left out. Cut-off read from the data, not from the text of the source: active = normalized growth mostly below about 0.91 (no sharp cut-off); inconclusive = no clear call, values can overlap the other calls; inactive = mostly above about 0.92. Some of the results follow.
Test: chemical genetic growth profiling, strain panel (AID 1159580);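 note: tested at 20 µM; growth read once vehicle control cultures reached saturation at 30 °C; 1 = growth at the plate median or of vehicle wells; lower values mean less growth of the strain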
Conditions: growth OD

Measured: normalized growth

CC(C)CCCC(C)C1CC[C@@]2(C)C3=C(CC[C@]12C)[C@@]1(C)CC[C@H](O)C(C)(C)C1CC3 (stereo partly specified)
inactive: S. cerevisiae deletion strains, locus YAL013W, strain DEP1, hits give low values 1.01 | S. cerevisiae deletion strains, locus YBR021W, strain FUR4, hits give low values 0.959 | S. cerevisiae deletion strains, locus YBR229C, strain ROT2, hits give low values 1 | S. cerevisiae deletion strains, locus YCL029C, strain bik1, hits give low values 0.976 | S. cerevisiae deletion strains, locus YDL035C, strain GPR1, hits give low values 1 | S. cerevisiae deletion strains, locus YDL074C, strain BRE1, hits give low values 1.06 | S. cerevisiae deletion strains, locus YDL101C, strain DUN1, hits give low values 1.01 | S. cerevisiae deletion strains, locus YDL134C, strain PPH21, hits give low values 0.997 | S. cerevisiae deletion strains, locus YDL185W, strain tfp1, hits give low values 0.985 | S. cerevisiae deletion strains, locus YDL192W, strain arf1, hits give low values 0.983 | S. cerevisiae deletion strains, locus YDR101C, strain arx1, hits give low values 0.996 | S. cerevisiae deletion strains, locus YDR150W, strain NUM1, hits give low values 1 | S. cerevisiae deletion strains, locus YDR162C, strain NBP2, hits give low values 1.02 | S. cerevisiae deletion strains, locus YDR318W, strain mcm21, hits give low values 0.974 | S. cerevisiae deletion strains, locus YDR388W, hits give low values 0.981 | S. cerevisiae deletion strains, locus YDR502C, strain sam2, hits give low values 0.99 | S. cerevisiae deletion strains, locus YEL061C, strain CIN8, hits give low values 1.01 | S. cerevisiae deletion strains, locus YER110C, hits give low values 0.975 | S. cerevisiae deletion strains, locus YER155C, strain BEM2, hits give low values 1 | S. cerevisiae deletion strains, locus YER167W, strain BCK2, hits give low values 0.99 | S. cerevisiae deletion strains, locus YGL078C, strain dbp3, hits give low values 0.993 | S. cerevisiae deletion strains, locus YGL086W, strain mad1, hits give low values 0.986 | S. cerevisiae deletion strains, locus YGL248W, strain PDE1, hits give low values 0.995 | S. cerevisiae deletion strains, locus YGR078C, strain PAC10, hits give low values 1.04 | S. cerevisiae deletion strains, locus YGR135W, strain pre9, hits give low values 0.995 | S. cerevisiae deletion strains, locus YGR229C, strain SMI1, hits give low values 1.03 | S. cerevisiae deletion strains, locus YGR252W, strain gcn5, hits give low values 0.95 | S. cerevisiae deletion strains, locus YHR030C, strain SLT2, hits give low values 0.998 | S. cerevisiae deletion strains, locus YHR079C, strain IRE1 (second series), hits give low values 0.982 | S. cerevisiae deletion strains, locus YHR094C, strain hxt1, hits give low values 0.985 | S. cerevisiae deletion strains, locus YHR129C, strain ARP1, hits give low values 1 | S. cerevisiae deletion strains, locus YHR200W, strain rpn10, hits give low values 0.981 | S. cerevisiae deletion strains, locus YIL066C, strain RNR3, hits give low values 1.01 | S. cerevisiae deletion strains, locus YIL073C, strain SPO22, hits give low values 0.918 | S. cerevisiae deletion strains, locus YIL125W, strain kgd1, hits give low values 0.992 | S. cerevisiae deletion strains, locus YIR030C, strain dcg1, hits give low values 0.987 | S. cerevisiae deletion strains, locus YJL095W, strain BCK1, hits give low values 1.06 | S. cerevisiae deletion strains, locus YJL134W, strain LCB3, hits give low values 0.994 | S. cerevisiae deletion strains, locus YJL168C, strain set2, hits give low values 0.985 | S. cerevisiae deletion strains, locus YJL187C, strain SWE1 (second series), hits give low values 1 | S. cerevisiae deletion strains, locus YJR043C, strain POL32, hits give low values 0.987 | S. cerevisiae deletion strains, locus YJR075W, strain HOC1, hits give low values 1.03 | S. cerevisiae deletion strains, locus YKL009W, strain mrt4, hits give low values 0.939 | S. cerevisiae deletion strains, locus YKL068W, hits give low values 1 | S. cerevisiae deletion strains, locus YKL085W, strain MDH1 (second series), hits give low values 0.988 | S. cerevisiae deletion strains, locus YKL085W, strain MDH1, hits give low values 0.988 | S. cerevisiae deletion strains, locus YKL190W, strain CNB1, hits give low values 1 | S. cerevisiae deletion strains, locus YKR001C, strain vps1, hits give low values 0.984 | S. cerevisiae deletion strains, locus YLR039C, strain RIC1, hits give low values 0.985 | S. cerevisiae deletion strains, locus YLR058C, strain SHM2, hits give low values 1 | S. cerevisiae deletion strains, locus YLR102C, strain apc9, hits give low values 0.993 | S. cerevisiae deletion strains, locus YLR262C, strain YPT6, hits give low values 0.976 | S. cerevisiae deletion strains, locus YLR268W, strain sec22, hits give low values 0.996 | S. cerevisiae deletion strains, locus YLR330W, strain CHS5, hits give low values 1 | S. cerevisiae deletion strains, locus YLR342W, strain FKS1 (second series), hits give low values 0.96 | S. cerevisiae deletion strains, locus YLR371W, strain rom2, hits give low values 0.98 | S. cerevisiae deletion strains, locus YLR418C, strain cdc73, hits give low values 1.04 | S. cerevisiae deletion strains, locus YML016C, strain PPZ1, hits give low values 0.997 | S. cerevisiae deletion strains, locus YML032C, strain rad52, hits give low values 0.966 | S. cerevisiae deletion strains, locus YML124C, strain tub3, hits give low values 0.982 | S. cerevisiae deletion strains, locus YMR078C, strain ctf18, hits give low values 0.972 | S. cerevisiae deletion strains, locus YMR223W, strain ubp8, hits give low values 0.965 | S. cerevisiae deletion strains, locus YMR263W, strain SAP30, hits give low values 1.03 | S. cerevisiae deletion strains, locus YMR307W, strain GAS1, hits give low values 0.957 | S. cerevisiae deletion strains, locus YNL067W, strain RPL9B, hits give low values 1.04 | S. cerevisiae deletion strains, locus YNL128W, strain TEP1, hits give low values 1.04 | S. cerevisiae deletion strains, locus YNL153C, strain GIM3, hits give low values 1.02 | S. cerevisiae deletion strains, locus YNL233W, strain BNI4, hits give low values 1.01 | S. cerevisiae deletion strains, locus YNL250W, strain rad50, hits give low values 1.02 | S. cerevisiae deletion strains, locus YNL271C, strain bni1, hits give low values 0.988 | S. cerevisiae deletion strains, locus YNL298W, strain CLA4, hits give low values 0.967 | S. cerevisiae deletion strains, locus YNL307C, strain MCK1, hits give low values 0.959 | S. cerevisiae deletion strains, locus YNL322C, strain KRE1, hits give low values 1.01 | S. cerevisiae deletion strains, locus YNR052C, strain pop2, hits give low values 0.98 | S. cerevisiae deletion strains, locus YOL006C, strain TOP1, hits give low values 1.03 | S. cerevisiae deletion strains, locus YOL012C, strain htz1 0.94 | S. cerevisiae deletion strains, locus YOL147C, strain pex11, hits give low values 0.989 | S. cerevisiae deletion strains, locus YOR061W, strain CKA2, hits give low values 1.01 | S. cerevisiae deletion strains, locus YOR069W, strain VPS5, hits give low values 0.995 | S. cerevisiae deletion strains, locus YOR136W, strain idh2, hits give low values 0.979 | S. cerevisiae deletion strains, locus YOR144C, strain elg1, hits give low values 0.994 | S. cerevisiae deletion strains, locus YOR184W, strain ser1, hits give low values 0.932 | S. cerevisiae deletion strains, locus YOR316C, strain cot1, hits give low values 0.985 | S. cerevisiae deletion strains, locus YPL055C, strain LGE1, hits give low values 1.05 | S. cerevisiae deletion strains, locus YPL241C, strain CIN2, hits give low values 1 | S. cerevisiae deletion strains, locus YPR119W, strain clb2, hits give low values 0.999 | S. cerevisiae deletion strains, locus YPR141C, strain kar3, hits give low values 0.993 | S. cerevisiae deletion strains, locus YPR163C, strain tif3, hits give low values 0.981 | S. cerevisiae deletion strains, locus YPR167C, strain met16, hits give low values 0.994 | S. cerevisiae deletion strains, strain wtn01, hits give low values 0.985 | S. cerevisiae strains, strain wild type, hits give low values 0.957
